# TrxR1 substrate: substrates of rat thioredoxin reductase 1; O89049; Potency, µM (doses to about 114 µM); purified TrxR1 substrate turnover, NADPH consumption readout; 390,000 compounds, 0.01% hits; further: nearly all actives have a fitted effect of over 50% in size
#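 Rat TrxR1, dispensed at 90 nM, was prereduced with 400 uM NADPH (final) for 5 min at ~22 deg C, then incubated with compound 15 min before 400 uM selenite. A first-read NADPH fluorescence drop versus no-compound background flagged substrates.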
# rTrxR1 inhibitor: blocks rat thioredoxin reductase 1; recombinant rTrxR1, NADPH fluorescence consumption, selenite substrate; 390,000 compounds, 1% hits; Potency, µM (highest dose often 114 µM), actives largely listed as inhibitors; O89049; AID 588453; further: nearly all actives have a fitted effect of over 65% in size
#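 Rat TrxR1 (90 nM in the dispensed reagent) was pre-reduced with 400 uM NADPH for 5 min at room temperature, then incubated with compound for 15 min. After 400 uM selenite was added, NADPH fluorescence (Ex 340/Em 450 nm) was followed for 8 min.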
# Giardia kill: kills Giardia lamblia; AID 540267; activity change, % at 7.66 µM, hits read low; 340,000 compounds, 0.15% hits; Giardia lamblia trophozoite viability; in the data active means activity change below about -80%; inconclusive means between about -30% and that limit;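 further: parasites exposed to compound for two days anaerobically before the ATP read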
#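 Luminescence from cellular ATP indicates surviving trophozoites (100 cells/well) following 48 hrs anaerobic compound treatment at 37 deg C; signal develops 15-30 min at room temperature.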
# PI4K2A inh: inhibitors of human PI4K2A; Q9BTU6; purified PI4K2A, ADP-Glo luminescence, 1 h; hits give low values; activity change, negative = inhibition, % at 76.9 µM; 420,000 compounds, 0.13% hits; AID 1346378; in the data active means activity change below about -50%; inconclusive means mostly about -30% to -49%
# Target sequence (Q9BTU6 whole entry, looked up): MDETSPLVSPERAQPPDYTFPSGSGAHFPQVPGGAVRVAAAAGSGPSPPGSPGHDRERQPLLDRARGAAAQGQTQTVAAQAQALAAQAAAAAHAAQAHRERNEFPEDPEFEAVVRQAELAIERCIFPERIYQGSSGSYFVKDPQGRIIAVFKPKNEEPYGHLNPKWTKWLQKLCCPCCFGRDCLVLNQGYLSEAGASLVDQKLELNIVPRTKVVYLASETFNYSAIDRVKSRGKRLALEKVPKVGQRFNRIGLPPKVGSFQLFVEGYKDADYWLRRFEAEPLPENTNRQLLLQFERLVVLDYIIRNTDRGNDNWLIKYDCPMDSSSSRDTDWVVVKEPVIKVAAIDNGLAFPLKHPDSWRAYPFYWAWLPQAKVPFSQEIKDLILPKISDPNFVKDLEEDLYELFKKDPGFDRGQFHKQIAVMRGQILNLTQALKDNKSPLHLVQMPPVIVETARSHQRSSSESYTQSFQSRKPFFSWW
#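 In this quantitative HTS, ADP production by PI4K2A was quantified luminescently after 1 h at ambient temperature; 100 microM adenosine served as plate-quality control.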
# GALK inhibitor: inhibitors of human galactokinase; P51570; Purified GALK, Kinase-Glo residual ATP luminescence; Potency, µM (series often up to 57.5 µM), actives largely listed as inhibitors; 270,000 compounds, 0.007% hits; AID 1868
#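 5 nM enzyme, 35 uM ATP, 100 uM galactose, 20 mM HEPES pH8.0, 5 mM MgCl2; 1 h RT; residual ATP by Kinase-Glo Plus luminescence, qHTS format.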
# Coupling enz: counter-screen for Giardia aldolase inhibitors: coupling enzyme system; coupling enzyme system counterscreen, AmpLite Red fluorescence; activity change, negative = inhibition, % at 58.2 µM, hits read low; 290,000 compounds, 0.67% hits; in the data active means activity change below about -30%
#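 First, compound is pin-transferred into glyceraldehyde-3-phosphate coupling-enzyme reagent at 57.5 uM final and held 10 min at RT. Next, substrate, coupling system and AmpLite Red are added. After 20 min RT, fluorescence (525/598 nm) is read.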
# Numbers stand for hits; i = inactive; ? = inconclusive; nt = no result shown; ! = not active in a repeat; [ ] = another dose, or the depositor's remark. This is a sample that favours compounds with a hit; in the whole collection about 1.5% have one here. Unless noted, the call rests on the fitted dose curve; in most records, active means well fitted curve in the direction sought with a large enough effect; inconclusive means small, poorly fitted or top-dose-only effect, or another doubt; inactive means no such curve, though single readings can be large; an effect the other way counts as inactive or inconclusive.
SMILES,TrxR1 substrate,rTrxR1 inhibitor,Giardia kill,PI4K2A inh,GALK inhibitor,Coupling enz
COc1ccc2nc(N3CCCCC3)c(C#N)cc2c1,i,i,i,i,i,-33
Cc1ccc(N(C(=O)CCl)C(C(=O)NC2CCCCC2)c2cccnc2)cc1C (centres undefined),i,10µM,i,i,i,i
Cc1ccnc(NC(c2cc(C)ccc2O)c2ccc3cccnc3c2O)c1 (centres undefined),i,5µM,nt,i,nt,nt
O=C(COC(=O)c1ccc([N+](=O)[O-])o1)NCc1ccc(F)cc1,i,?,i,i,nt,nt
COc1ccc(N2C(=O)CC(Sc3n[nH]c(-c4cccc(C)c4)n3)C2=O)cc1 (centres undefined),i,?,i,i,i,i
COc1ccc(-c2c(C)nn3c4c(cnc23)C(=O)CC(c2ccc(C)cc2)C4)cc1 (centres undefined),i,i[11.4 µM],nt,i,nt,nt
COC(=O)C(C(=O)OC)C1c2ccccc2C=C(C)N1C(=O)OC (centres undefined),nt,nt,nt,nt,nt,i
Cc1oc(C(=O)Nc2ccc(O)cc2)cc1COc1ccccc1,i,i,i,i,i,-32
CC(=O)Nc1ccc(C(=O)Nc2nc(-c3ccccn3)cs2)cc1,i,50.1µM,i,i,i,i
O=C(C[n+]1cccc(Br)c1)c1ccc(Br)cc1,i,i,nt,nt,nt,nt
COc1ccc(CCNC(=O)Cc2c(C)c3cc(OC)c(OC)cc3oc2=O)cc1,i,i,nt,i,nt,nt
CC(C)(C)C(=O)Nc1ccc2c(c1)C(=O)C(=O)c1ccccc1-2,3.2µM,6.3µM,i,nt,nt,nt
Cc1ccc(C2C=C(c3ccc(Cl)cc3)Nc3nc(NC(=O)c4ccco4)nn32)cc1 (centres undefined),i,40µM,nt,i,nt,nt
O=C(c1ccc([N+](=O)[O-])o1)N1CCN(c2nc3c(Cl)cccc3s2)CC1,i,40µM,?,i,nt,nt
CC(=O)c1ccc(OC(=O)COc2ccccc2Cl)cc1,i,18µM,i,i,i,i
CCS(=O)(=O)c1ncc(Cl)c(C(=O)Nc2ccc(S(=O)(=O)N3CCC(C)CC3)cc2)n1,i,8.9µM,i,i,i,i
COc1ccc(Cn2c(=O)[nH]c3cc(C(=O)N4CCN(c5ccccc5OC)CC4)ccc3c2=O)cc1,i[0.0914 µM],i,i,i,i,i
O=C(O)c1cc(NCc2cc(O)ccc2O)ccc1O,i,39.8µM,i,nt,nt,nt
COc1ccc(CC(=O)Nc2ccc(-c3nc4ccccc4s3)c(C)c2)cc1OC,i,i,nt,i,nt,nt
CC(C)NS(=O)(=O)c1ccc2[nH]c3nc(SCC(=O)Nc4ccc(F)c(F)c4)nnc3c2c1,i,i,i,nt,nt,nt
CCOC(=O)c1cc(-c2ccccc2)n(CCC(=O)Nc2ccc(Cl)c(C(F)(F)F)c2)c1C,i,i,nt,i,nt,nt
COc1ccccc1OCCCn1cc(C#N)c2ccccc21,i,i,i,i,i,-32
O=S(=O)(Nc1cc(Sc2cccc3cccnc23)c(O)c2ccccc12)c1ccc(F)cc1,i,22µM,-98,i,i,-53
COc1ccccc1/C=C/c1cnccn1,i,i,nt,nt,nt,nt
O=C1c2ccccc2NC(c2ccc(-c3cccc(F)c3)o2)N1O (centres undefined),i,i,i,i,nt,nt
SMILES,TrxR1 substrate,rTrxR1 inhibitor,Giardia kill,PI4K2A inh,GALK inhibitor,Coupling enz
Cc1ccc(Nc2nc(N)nc(CN3CCCCCC3)n2)cc1,i,?,i,i,i,i
O=C1C=C(c2c(O)ccc3ccccc23)c2ccccc2C1=O,79.4µM,?,i,i,nt,nt
O=S(=O)(c1ccccc1Cl)N1CCN(c2nc(-c3ccccc3)nc3ccccc23)CC1,i,i,i,nt,nt,nt
Cn1nnnc1Sc1ncnc2scc(Br)c12,i,5.62µM,i,i,nt,nt
Nc1ccc(-c2ccc(C(=O)O)s2)cn1,i,16µM,i,i,i,i
Nc1c(C(=O)Nc2ccc(Br)cc2)sc2nc(-c3ccco3)ccc12,i,i,i,i,i,i
CC(=O)NC(=O)NC1OC(=O)C(Cl)=C1Cl (centres undefined),i,1.6µM,i,i,i,i
CN(C)N1C(N)=C(C#N)C(c2cccs2)C2=C1CC(C)(C)CC2=O (centres undefined),i,i,i,i,i,-46
CCN1CCN(C(c2ccc(OC)cc2)c2c(O)cc(C)n(Cc3ccco3)c2=O)CC1 (centres undefined),i,?,nt,i,nt,nt
COc1ccc(-c2c(C#Cc3ccc(N(C)C)cc3)c3ccccc3n2C)cc1,i,i,i,i,nt,nt
CCOc1cc2c(C#N)c(N3CCCC3)nc(N)c2c(N)n1,i,i,i,i,nt,nt
CNC(=O)C1CCC(Cn2c(=O)c3sccc3n(CC(=O)NCc3ccccc3)c2=O)CC1 (centres undefined),i,i,nt,i,nt,nt
CSc1cccc(NS(=O)(=O)c2cn(C)cn2)c1,i,50µM,?,i,i,i
O=C(Nc1ccc(F)cc1)Nc1ccc(N2CCOCC2)c2nonc12,i,i,i,-58.6,i,i
CN(CCc1ccccc1)C(=O)c1cc2ccccn2n1,nt,nt,nt,i,nt,nt
O=C(c1cc(-c2ccco2)on1)N1CCc2ccccc2C1,i,32µM,i,i,i,i
O=C(Nc1nnc(Cc2ccccc2)s1)C1CCN(C(=O)c2cccs2)CC1,i,i,i,nt,nt,nt
CCOc1ccc(-c2c(C)nn3c(C)c(C(=O)NCC(C)c4ccccc4)cnc23)cc1OCC (centres undefined),i,i,nt,i,nt,nt
COc1cc(/C=C(\C#N)C(N)=O)ccc1OCc1c(C)no[n+]1[O-],i,i,i,i,nt,i
CCOC(=O)c1sc(S(C)=O)c2c1CCc1conc1-2 (centres undefined),i,32µM,i,i,nt,i
COc1ccc([N+](=O)[O-])cc1/C=N/NC(=O)CNC(=O)C(c1ccccc1)c1ccccc1,i,i,i,i,i,-30
O=C1c2oc3ccccc3c(=O)c2C(c2cccs2)N1CCCN1CCOCC1 (centres undefined),i,40µM,i,i,i,i
CSc1ccc(C2C(C#N)=C(N)Oc3c2ccc(=O)c2c(C)oc(C)c32)cc1 (centres undefined),i,i,i,i,i,-36
Cc1ccnc(NC(c2cccnc2)c2ccc3cccnc3c2O)c1 (centres undefined),i,3.5µM,i,i,i,i
COC(=O)CCC(=O)OC1(C)C(=O)C2=CN(C(CO)CO)C(c3ccc(OC)cc3)=CC2=C(Br)C1=O (centres undefined),nt,nt,nt,nt,i,-48!
Nc1ccc2c(c1)C(=O)c1ccccc1-2,i,i,i,i,nt,nt
O=[N+]([O-])c1ccc(/C=C2\C=Cc3ccccc32)cc1,i,i,nt,nt,nt,nt

# High-throughput results: PubChem BioAssay, National Center for Advancing Translational Sciences (NCATS)
